# Compound activity from PubChem.
# In the library only some 3.9% were active in any assay of this set; here they are far more common.
# NTR1 ag: NTR1 (human) agonism. P30989. NTR1-U2OS beta-arrestin-GFP spot imaging, agonist mode. activation, % at 20 µM. hit rate 0.17% among 330,000;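 active = activation at or above 40% of the spot to cytoplasm intensity ratio, with at least 20 cells analyzed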;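 note: 0% = DMSO without peptide and 100% = 100 nM NTR1 peptide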
# UBC9 SUMO inh: inhibitors of human SUMOylation (UBC9) | inhibition, % at 35 µM | hit rate 0.36% among 290,000 | HTRF SUMOylation assay, SAE1/SAE2 + UBC9, in vitro | P63279; in the data active = inhibition above about 50%, passing the limit was not always enough
# Target sequence (P63279 whole entry, looked up): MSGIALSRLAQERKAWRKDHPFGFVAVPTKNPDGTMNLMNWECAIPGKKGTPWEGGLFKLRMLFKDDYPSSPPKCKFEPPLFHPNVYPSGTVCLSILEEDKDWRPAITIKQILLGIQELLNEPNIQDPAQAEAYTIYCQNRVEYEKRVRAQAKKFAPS
# ALR inh: human ALR oxidase inhibition via reduced H2O2; hit rate 3.8% among 290,000; inhibition, % (test concentration not listed); purified ALR, DTT oxidation, H2O2 HRP-luminol luminescence; P55789;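 active = mean replicate inhibition above about 79%, with every replicate also reaching it, limit read from the data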
# Target sequence (P55789 whole entry, looked up): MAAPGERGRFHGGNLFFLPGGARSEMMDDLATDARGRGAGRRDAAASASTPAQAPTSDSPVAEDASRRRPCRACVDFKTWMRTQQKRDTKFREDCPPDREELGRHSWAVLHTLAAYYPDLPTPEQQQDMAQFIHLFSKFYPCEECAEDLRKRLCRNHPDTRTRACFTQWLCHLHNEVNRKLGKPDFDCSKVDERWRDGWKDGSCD
# Cardio protect: protects H9c2 cardiomyocytes from peroxide injury. H2O2 injury protection, ATPLite, 2 h. protection from H2O2 cell death, % at 20 µM. hit rate 0.63% among 360,000. AID 588492;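 active = compounds giving at least 50% protection of heart cells from peroxide-induced death in the single-dose screen, raw or plate-pattern-corrected value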;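 note: 0% = DMSO wells with peroxide and 100% = DMSO wells without peroxide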
# NTR1 ag conf: confirmation of agonists of human NTR1. activation, % at 20 µM. NTR1-U2OS beta-arrestin-GFP translocation imaging. hit rate 38% among 480. shares compounds with NTR1 ag. AID 504550;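 active = mean activation at 20 µM of at least 40%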;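 note: 0% = DMSO without peptide and 100% = 100 nM NTR1 peptide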
# * marks the source's active call; other numbers are inactive results; x = no result given.
SMILES,NTR1 ag,UBC9 SUMO inh,ALR inh,Cardio protect,NTR1 ag conf
Cc1ccc(C(=O)Oc2ccc(Cl)c3cccnc23)cc1[N+](=O)[O-],8,22,10,53*,x
C/C(=N/Nc1cc(-c2ccccc2)nc(-c2ccccc2)n1)c1ccc(O)cc1,54*,2,10,-11,46*
Oc1ccccc1/C=N/NC(=S)NC1CC2CCC1C2 (stereo not given),15,21,12,16,x
O=[N+]([O-])c1ccc(-c2nc(Nc3cccc(O)c3)c3ccccc3n2)cc1,56*,-21,-2,-15,49*
COC(=O)C1=C(C)Nc2nnnn2C1c1ccccc1Cl (stereo not given),1,3,9,-1,x
O=[N+]([O-])c1ccc2[nH]cc(S(=O)(=O)N3CCN(c4cccc(Cl)c4)CC3)c2c1,41*,-8,1,-16,20
COc1cc(-c2cc(C(=O)N(C)Cc3ccccc3)c3ccccc3n2)cc(OC)c1OC,3,13,-2,35,x
CC(C)(C)OC(=O)NCCCCCNC(=O)c1[nH]cnc1C(=O)Nc1ccc(Cl)cc1,48*,x,0,66*,22
c1ccc(N(c2ccccc2)c2nc(N3CCCC3)nc(-n3ccnc3)n2)cc1,48*,21,-12,-22,19
CCn1c(CSc2nc3ccccc3s2)nnc1SCC(=O)OC(C)(C)C,0,1,-9,1,x
CCCc1cc(=O)[nH]c(SCC(=O)Nc2ccc(C)cc2)n1,1,7,-7,-2,x
O=C1c2cccc3cccc(c23)C(=O)N1CC1CCN(CC(O)COc2ccc3ccccc3c2)CC1 (stereo not given),41*,x,-13,-17,59*
Cc1ccc2[nH]c(C)c(/C=N/Nc3nc4ccccc4s3)c2c1,41*,-1,4,7,37
CC1(C)CC(=O)C(C(C2=C(O)CC(C)(C)CC2=O)c2ccc(Br)s2)C(=O)C1 (stereo not given),59*,6,98*,14,45*
CCN1CCN(CCNC(=O)c2ccc(/C=C3/Sc4ccccc4N(Cc4cccc(Cl)c4)C3=O)cc2)CC1,58*,-1,-8,-26,27
COc1cccc(-c2nc(NC3CCCC3)c3ccccc3n2)c1O,60*,4,2,-15,8
O=S(=O)(c1ccc(-c2csc(-c3cccnc3)n2)cc1)N1CCCCC1,20,-10,62,5,x
COc1ccc(/C=N/NC(=O)c2ccn[nH]2)cc1Cn1cc([N+](=O)[O-])cn1,-1,2,4,-6,x
O=C(Nc1ncc(Cc2ccc(Cl)cc2Cl)s1)c1ccc([N+](=O)[O-])cc1,48*,9,-1,-1,7
O=C(Nc1ccc(Cl)c(C(F)(F)F)c1)NC1CC2CCCC(C1)N2Cc1ccccc1 (stereo not given),44*,-2,-4,x,23
CC(=O)Nc1ccc(NC(=O)c2ccc(-c3ccc([N+](=O)[O-])cc3)o2)cc1,4,15,-31,15,x
C[C@@H](C(=O)Nc1nccs1)N1C(=O)C2CC=CCC2C1=O (stereo not given in full),3,x,-5,7,x
Cc1c(O)ccc2c(CN3CCN(Cc4ccccc4)CC3)cc(=O)oc12,4,44,x,13,x
CCOc1cc(CNc2ccc3c(c2)OCCO3)cc(Br)c1OCC(N)=O,0,1,47,6,x
COc1cc(CC(NC(C)=O)C(=O)NC2CCN(C(=O)Nc3ccccc3C)CC2)cc(OC)c1 (stereo not given),42*,2,x,2,-2
SMILES,NTR1 ag,UBC9 SUMO inh,ALR inh,Cardio protect,NTR1 ag conf
COc1cc(CNCCc2ccccc2)cc(Cl)c1OCc1ccccc1,61*,-21,x,-31,6
CC(C)(C)OC(=O)NCCCCCNC(=O)c1[nH]cnc1C(=O)N[C@@H](Cc1ccccc1)C(=O)OC(C)(C)C,47*,x,0,-10,23
Nc1c(-c2ccccc2)c(CSc2nc3ccccc3[nH]2)nn1-c1ccc(Cl)cc1,x,-11,x,3,x
OC(Cn1cncn1)(c1ccccc1)c1ccccc1,55*,20,-6,-7,-4
CCOC(=O)/C=c1\s/c(=C\c2ccc3cc(OC)ccc3c2)c(=O)n1CC(=O)NCC1CCCO1 (stereo not given),52*,33,-17,-6,45*
Cc1ccc(CN2CCSc3ccc(C(=O)NCc4cccnc4)cc32)cc1,1,33,45,-1,x
O=C(O)C1C2C=CC(C2)C1C(=O)Nc1ccc2c(c1)OCCO2 (stereo not given),-1,9,-29,-2,x
COc1cccc(CNC(=O)c2ccc(C3SCCS3)cc2)c1,0,7,91*,0,x
COc1cc2c(cc1OC)C(SC)=NC(C)(C)C2,48*,-9,7,-5,80*
COc1ccc(CC(=O)NCc2ccc3c(c2)OCO3)cc1,0,16,3,6,x
CC(C)C[C@H]1CN=C(Nc2ccccc2)N1CC1CCC(C(C)(C)C)CC1 (stereo not given in full),42*,x,-67,-24,57*
Cc1ccc2[nH]c3c(N4CCN(Cc5ccccc5)CC4)ncnc3c2c1,43*,-2,12,-25,22
Brc1ccccc1OCCNCc1ccccc1,-1,9,-4,-9,x
CCOc1ccc(CCN2C(=S)N([C@@H](Cc3ccc(O)cc3)CN3CCCC3CN3C(=S)NC[C@@H]3Cc3ccc(O)cc3)C[C@@H]2CC(C)C)cc1 (stereo not given in full),x,x,x,-4,x
O=[N+]([O-])c1ccc(COc2ccc(-c3[nH]ncc3-c3ccccc3)c(O)c2)cc1,42*,-28,-6,-9,4
COc1ccccc1N1CCN(C2CCCC(C)C2)CC1 (stereo not given),0,-2,-2,8,x
O=C(NNC(=O)c1ccccc1O)c1ccc(NS(=O)(=O)c2ccc(F)c(F)c2)cc1,2,x,7,22,x
O=c1/c(=C\c2ccc(O)cc2)sc2nc(-c3ccccc3)c(-c3ccccc3)n12,46*,36,1,-6,24
COC(=O)c1ccc(/C=C/C(=O)OCC(=O)Nc2sccc2C(N)=O)cc1,45*,x,0,2,77*
COc1cccc(-c2nn3c(-c4ccco4)nnc3s2)c1,2,29,94*,73*,x
CCC(C)NC(=O)c1c(N)n(/N=C/c2cccnc2)c2nc3ccccc3nc12 (stereo not given),41*,16,-3,-17,46*
CCc1nnc(SCC(=O)Nc2ccccc2)nc1CC,0,-1,0,3,x
CCC1CCCCN1C(=O)COC(=O)c1cc(Br)ccc1Cl (stereo not given),3,-12,-1,4,x
COc1cc(C)c(C(=O)Oc2cc(C)c(C(=O)O)c(O)c2)c(O)c1,2,13,58,-9,x
COc1ccc2[nH]c(=O)c(CN(c3ccccc3)S(=O)(=O)c3ccccc3)cc2c1,5,-9,-8,29,x
COC(=O)CN1C(=O)C2(C(C#N)=C(N)Oc3n[nH]c(-c4cccs4)c32)c2ccccc21 (stereo not given),53*,16,0,2,-3
Nc1nc(N)c(C=Nc2ccc(Br)cc2)c(Nc2ccc(Br)cc2)n1,59*,-15,3,-17,32
